Columns and labels:
Test in all cases: log2 ratio of Biotin-Ahx-Ub-VS probe labelling (fragment/DMSO); higher = less target engagement (more negative = stronger competition), active = hit call of the paper (q ≤ 0.05, log2 ratio ≤ -1)
Settings in all cases: compound concentration: 200 uM; treatment time: 3 h
USP9X = USP9X (UniProt Q93008)
Procedure, shortened: (§1)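 Using Biotin-Ahx-Ub-VS at 0.5 µM final for 1 h, DUBs were labelled in HEK293T lysate (495 µg per sample) that had first been treated in triplicate with fragment at 200 µM or vehicle for 3 h. NeutrAvidin enrichment, LysC and trypsin digestion and diaPASEF LC-MS/MS followed. Spectronaut label-free quantities were global-median-normalised. Values are average log2 fragment/vehicle ratios by unpaired t-test, using proteins with ≥2 unique peptides.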

UniProt O00487 = target: UniProt O00487
UniProt O00487, sequence (O00487 whole entry): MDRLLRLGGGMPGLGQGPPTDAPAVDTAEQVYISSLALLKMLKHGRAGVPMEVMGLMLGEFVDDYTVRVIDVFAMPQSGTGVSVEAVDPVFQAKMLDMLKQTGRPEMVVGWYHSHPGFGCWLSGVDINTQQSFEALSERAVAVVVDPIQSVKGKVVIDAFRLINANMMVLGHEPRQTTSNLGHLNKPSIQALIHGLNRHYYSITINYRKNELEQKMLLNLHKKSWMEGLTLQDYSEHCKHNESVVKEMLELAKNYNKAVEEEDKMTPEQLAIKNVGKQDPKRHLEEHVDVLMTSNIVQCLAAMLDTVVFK
Procedure, shortened: as §1

UniProt O00507 = target: UniProt O00507
Procedure, shortened: as §1

UniProt P51784 = target: UniProt P51784
UniProt P51784, sequence (P51784 whole entry): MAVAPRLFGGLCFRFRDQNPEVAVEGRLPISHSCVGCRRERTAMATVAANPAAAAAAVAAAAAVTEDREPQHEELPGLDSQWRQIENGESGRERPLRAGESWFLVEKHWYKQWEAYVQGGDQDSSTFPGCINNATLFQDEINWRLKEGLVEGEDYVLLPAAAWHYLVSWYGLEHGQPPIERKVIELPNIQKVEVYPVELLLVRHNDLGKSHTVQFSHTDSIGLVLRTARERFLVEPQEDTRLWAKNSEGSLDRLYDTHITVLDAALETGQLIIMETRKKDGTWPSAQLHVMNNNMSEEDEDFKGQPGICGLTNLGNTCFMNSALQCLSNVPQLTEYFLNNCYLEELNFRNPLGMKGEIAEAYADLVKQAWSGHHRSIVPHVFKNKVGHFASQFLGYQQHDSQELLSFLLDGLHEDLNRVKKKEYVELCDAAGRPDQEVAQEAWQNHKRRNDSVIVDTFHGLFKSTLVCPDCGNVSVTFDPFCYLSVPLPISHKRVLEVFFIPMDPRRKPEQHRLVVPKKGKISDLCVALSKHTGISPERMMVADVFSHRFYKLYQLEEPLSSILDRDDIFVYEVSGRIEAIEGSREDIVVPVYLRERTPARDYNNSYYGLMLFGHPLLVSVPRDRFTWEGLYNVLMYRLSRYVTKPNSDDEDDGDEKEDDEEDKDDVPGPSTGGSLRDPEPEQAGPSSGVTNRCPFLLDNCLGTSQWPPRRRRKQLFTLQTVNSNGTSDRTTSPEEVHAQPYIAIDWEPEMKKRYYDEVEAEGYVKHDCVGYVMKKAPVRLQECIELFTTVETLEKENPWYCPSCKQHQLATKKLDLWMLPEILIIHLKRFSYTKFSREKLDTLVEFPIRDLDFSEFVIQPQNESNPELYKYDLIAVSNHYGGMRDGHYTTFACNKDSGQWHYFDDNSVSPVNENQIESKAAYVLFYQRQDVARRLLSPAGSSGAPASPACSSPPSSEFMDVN
Procedure, shortened: as §1

UniProt Q5T2D3 = target: T1, UniProt Q5T2D3
T1 sequence (whole entry): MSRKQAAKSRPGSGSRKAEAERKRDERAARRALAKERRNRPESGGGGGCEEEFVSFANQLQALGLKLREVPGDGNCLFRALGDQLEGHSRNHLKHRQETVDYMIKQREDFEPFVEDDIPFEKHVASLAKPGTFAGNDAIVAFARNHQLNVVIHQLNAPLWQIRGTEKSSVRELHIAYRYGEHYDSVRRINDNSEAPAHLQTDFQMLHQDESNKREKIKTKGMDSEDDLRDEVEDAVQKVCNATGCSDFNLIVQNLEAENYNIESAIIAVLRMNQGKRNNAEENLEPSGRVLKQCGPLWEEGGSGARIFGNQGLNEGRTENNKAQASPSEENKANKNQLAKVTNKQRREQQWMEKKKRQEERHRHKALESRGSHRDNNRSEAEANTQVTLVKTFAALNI
Procedure, shortened: as §1

UniProt Q8TE49 = target: T2, UniProt Q8TE49
T2 sequence (whole entry): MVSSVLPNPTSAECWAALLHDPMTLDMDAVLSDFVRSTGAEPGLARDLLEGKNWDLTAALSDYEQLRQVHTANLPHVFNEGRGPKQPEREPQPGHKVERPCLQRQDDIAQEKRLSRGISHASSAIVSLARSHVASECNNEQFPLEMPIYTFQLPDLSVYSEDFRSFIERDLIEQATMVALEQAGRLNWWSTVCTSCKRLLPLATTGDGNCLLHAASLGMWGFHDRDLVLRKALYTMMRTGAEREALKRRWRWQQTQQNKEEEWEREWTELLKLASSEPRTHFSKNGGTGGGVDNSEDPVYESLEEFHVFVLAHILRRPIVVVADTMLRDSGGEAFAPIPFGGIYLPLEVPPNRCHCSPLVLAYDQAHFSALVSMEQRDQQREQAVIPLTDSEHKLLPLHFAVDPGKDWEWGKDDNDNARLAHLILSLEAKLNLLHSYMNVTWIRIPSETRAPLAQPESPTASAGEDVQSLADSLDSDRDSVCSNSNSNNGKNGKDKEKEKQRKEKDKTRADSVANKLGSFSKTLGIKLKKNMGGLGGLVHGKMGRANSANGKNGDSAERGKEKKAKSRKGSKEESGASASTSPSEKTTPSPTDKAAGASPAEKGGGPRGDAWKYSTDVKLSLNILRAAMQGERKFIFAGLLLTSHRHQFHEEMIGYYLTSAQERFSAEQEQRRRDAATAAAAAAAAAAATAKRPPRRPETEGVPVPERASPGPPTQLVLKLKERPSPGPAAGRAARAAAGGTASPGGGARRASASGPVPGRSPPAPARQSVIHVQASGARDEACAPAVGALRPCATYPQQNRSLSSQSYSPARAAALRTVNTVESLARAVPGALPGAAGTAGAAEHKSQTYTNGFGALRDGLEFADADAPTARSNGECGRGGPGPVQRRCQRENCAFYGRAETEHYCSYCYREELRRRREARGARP
Procedure, shortened: as §1

UniProt Q9P2H5 = target: T3, UniProt Q9P2H5
T3 sequence (whole entry): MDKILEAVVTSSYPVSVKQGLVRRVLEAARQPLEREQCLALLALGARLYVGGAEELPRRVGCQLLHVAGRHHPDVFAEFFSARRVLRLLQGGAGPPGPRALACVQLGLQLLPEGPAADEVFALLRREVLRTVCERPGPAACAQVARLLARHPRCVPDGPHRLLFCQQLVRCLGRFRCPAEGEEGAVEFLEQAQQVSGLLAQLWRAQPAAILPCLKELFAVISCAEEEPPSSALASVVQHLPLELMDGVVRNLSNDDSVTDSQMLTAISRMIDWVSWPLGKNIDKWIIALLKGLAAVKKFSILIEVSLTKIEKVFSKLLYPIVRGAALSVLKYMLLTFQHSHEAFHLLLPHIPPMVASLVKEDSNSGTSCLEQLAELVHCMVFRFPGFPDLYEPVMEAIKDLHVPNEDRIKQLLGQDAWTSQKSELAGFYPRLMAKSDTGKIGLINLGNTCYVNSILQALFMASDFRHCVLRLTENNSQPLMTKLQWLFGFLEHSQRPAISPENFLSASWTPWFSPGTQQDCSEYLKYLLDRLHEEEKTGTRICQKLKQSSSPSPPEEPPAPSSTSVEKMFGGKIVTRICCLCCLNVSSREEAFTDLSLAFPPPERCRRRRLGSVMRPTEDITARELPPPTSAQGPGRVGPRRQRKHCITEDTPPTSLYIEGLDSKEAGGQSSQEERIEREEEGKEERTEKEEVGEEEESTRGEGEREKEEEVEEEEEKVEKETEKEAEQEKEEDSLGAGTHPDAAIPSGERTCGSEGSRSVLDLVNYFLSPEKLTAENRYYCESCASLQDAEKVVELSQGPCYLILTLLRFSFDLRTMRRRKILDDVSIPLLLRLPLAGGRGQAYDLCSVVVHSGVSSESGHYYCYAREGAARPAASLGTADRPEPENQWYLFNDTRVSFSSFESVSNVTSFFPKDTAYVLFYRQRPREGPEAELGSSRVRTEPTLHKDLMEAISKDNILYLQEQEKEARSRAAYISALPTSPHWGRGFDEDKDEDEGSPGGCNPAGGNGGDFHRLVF
Procedure, shortened: as §1

UniProt Q9UGI0 = target: T4, UniProt Q9UGI0
T4 sequence (whole entry): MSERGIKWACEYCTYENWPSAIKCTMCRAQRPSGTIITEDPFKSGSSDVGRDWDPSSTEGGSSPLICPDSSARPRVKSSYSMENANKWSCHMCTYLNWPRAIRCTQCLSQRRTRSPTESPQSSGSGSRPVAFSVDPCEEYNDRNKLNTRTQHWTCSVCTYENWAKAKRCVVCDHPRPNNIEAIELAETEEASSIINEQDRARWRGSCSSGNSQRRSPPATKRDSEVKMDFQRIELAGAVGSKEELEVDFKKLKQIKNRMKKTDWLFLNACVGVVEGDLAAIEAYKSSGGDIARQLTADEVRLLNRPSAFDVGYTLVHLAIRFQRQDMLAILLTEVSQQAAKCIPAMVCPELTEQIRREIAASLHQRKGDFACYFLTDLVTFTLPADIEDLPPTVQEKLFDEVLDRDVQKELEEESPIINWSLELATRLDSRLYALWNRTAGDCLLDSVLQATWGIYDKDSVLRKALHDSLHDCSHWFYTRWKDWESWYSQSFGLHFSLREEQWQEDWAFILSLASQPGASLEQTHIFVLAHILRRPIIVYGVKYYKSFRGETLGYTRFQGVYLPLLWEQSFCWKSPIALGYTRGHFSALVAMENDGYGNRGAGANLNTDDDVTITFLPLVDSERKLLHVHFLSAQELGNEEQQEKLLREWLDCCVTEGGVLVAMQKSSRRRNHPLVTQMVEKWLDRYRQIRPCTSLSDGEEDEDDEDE
Procedure, shortened: as §1

YOD1 = target: T5, YOD1 (UniProt Q5VVQ6)
T5 sequence (whole entry): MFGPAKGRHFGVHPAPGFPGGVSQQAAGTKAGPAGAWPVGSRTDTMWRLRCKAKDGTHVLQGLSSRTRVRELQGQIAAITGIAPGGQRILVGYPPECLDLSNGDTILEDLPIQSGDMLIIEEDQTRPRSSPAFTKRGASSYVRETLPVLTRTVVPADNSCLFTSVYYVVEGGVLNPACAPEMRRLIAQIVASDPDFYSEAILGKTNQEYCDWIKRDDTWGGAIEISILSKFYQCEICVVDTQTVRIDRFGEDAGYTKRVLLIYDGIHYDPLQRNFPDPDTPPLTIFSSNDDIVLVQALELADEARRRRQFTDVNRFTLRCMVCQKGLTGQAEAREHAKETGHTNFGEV
Procedure, shortened: as §1

Measured: log2 ratio of Biotin-Ahx-Ub-VS probe labelling

USP9X, sequence (Q93008 whole entry, the tested form may be a part): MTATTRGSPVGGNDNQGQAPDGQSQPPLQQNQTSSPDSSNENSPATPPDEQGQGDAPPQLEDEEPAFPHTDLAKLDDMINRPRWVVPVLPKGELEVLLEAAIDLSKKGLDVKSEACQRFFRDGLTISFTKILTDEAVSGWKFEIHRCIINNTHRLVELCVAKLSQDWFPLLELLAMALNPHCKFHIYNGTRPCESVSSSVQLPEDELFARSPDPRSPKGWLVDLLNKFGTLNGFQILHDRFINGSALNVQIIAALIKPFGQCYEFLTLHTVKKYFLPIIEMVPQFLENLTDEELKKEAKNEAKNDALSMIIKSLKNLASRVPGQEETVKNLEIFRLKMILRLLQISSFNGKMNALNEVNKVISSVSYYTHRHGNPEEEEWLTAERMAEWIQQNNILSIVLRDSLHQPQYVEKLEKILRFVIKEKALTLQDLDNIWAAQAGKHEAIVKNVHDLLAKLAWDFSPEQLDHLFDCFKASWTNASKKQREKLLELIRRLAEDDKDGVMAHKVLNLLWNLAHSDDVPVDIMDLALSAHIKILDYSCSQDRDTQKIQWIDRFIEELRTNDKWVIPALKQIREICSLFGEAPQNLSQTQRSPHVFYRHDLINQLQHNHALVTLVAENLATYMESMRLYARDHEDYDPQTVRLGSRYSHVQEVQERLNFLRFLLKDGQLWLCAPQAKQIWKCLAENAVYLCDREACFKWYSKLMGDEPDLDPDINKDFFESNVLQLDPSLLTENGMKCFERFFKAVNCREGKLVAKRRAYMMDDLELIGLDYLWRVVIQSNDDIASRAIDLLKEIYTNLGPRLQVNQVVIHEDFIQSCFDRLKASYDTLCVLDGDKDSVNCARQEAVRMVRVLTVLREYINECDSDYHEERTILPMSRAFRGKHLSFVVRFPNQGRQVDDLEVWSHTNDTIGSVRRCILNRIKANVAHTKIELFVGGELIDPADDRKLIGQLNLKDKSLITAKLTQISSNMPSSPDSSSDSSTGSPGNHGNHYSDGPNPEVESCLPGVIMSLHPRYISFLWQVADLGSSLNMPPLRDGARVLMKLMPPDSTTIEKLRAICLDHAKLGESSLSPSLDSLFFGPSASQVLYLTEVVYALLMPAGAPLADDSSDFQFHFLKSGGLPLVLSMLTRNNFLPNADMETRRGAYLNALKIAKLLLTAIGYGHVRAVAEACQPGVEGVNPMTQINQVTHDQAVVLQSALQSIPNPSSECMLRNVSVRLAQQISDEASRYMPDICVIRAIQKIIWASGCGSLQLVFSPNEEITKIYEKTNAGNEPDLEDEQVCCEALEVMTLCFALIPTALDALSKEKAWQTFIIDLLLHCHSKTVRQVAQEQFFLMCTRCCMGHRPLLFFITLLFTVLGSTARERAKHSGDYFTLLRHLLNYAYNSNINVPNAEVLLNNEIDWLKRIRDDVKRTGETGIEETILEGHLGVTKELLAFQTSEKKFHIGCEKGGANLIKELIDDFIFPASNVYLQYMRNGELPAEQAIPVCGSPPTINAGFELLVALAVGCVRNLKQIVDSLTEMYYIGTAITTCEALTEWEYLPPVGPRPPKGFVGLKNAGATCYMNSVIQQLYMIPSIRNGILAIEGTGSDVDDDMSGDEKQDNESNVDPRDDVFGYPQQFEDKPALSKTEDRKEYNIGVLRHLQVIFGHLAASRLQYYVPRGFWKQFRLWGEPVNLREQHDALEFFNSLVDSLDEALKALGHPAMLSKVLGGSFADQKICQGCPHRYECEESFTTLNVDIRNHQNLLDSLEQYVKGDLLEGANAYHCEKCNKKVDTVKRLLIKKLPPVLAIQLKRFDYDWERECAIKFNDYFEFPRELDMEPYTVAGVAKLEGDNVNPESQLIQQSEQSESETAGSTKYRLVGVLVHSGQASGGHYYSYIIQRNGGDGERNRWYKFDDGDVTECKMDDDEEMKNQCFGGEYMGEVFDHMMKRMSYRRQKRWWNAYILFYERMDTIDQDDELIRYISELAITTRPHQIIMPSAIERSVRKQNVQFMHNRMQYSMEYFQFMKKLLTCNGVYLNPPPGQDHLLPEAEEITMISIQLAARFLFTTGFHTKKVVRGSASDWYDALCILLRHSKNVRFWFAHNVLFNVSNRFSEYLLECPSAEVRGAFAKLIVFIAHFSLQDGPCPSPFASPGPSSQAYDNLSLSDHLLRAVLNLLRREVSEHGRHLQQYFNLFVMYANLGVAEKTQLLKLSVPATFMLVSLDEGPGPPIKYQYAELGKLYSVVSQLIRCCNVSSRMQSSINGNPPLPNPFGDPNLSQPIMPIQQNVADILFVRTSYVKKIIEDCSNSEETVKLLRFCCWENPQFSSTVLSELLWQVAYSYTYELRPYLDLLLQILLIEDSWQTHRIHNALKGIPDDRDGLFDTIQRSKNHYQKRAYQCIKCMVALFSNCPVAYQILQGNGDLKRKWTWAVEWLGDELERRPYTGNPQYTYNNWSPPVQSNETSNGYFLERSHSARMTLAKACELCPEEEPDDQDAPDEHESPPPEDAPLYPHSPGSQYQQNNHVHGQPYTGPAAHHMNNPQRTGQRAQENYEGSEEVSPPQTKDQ

Cc1cc(Cl)ccc1NC(=O)CCl
inactive: USP9X -0.0827 | UniProt O00487 -0.165 | UniProt O00507 0.519 | UniProt P51784 -0.115 | UniProt Q5T2D3 -0.142 | UniProt Q8TE49 -0.396 | UniProt Q9P2H5 -0.193 | UniProt Q9UGI0 -0.477 | YOD1 -0.175

— the supplement of paper PMC11732987, “Enantioselective OTUD7B fragment discovery through chemoproteomics screening and high-throughput optimisation” (Communications Chemistry, 2025)
